The panel holds about 83,000 compounds, 20% with a hit somewhere; the sample as a whole holds those more often.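 Percent growth is the endpoint: 0 to 100 indicates growth inhibition (40 means 60% inhibition), 0 means no net growth, and negative values indicate cell death.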 Active and inactive are the calls of the source. How the source made its calls: active means growth percent below 10; inactive means the rest.
Experiments:
Test in all cases: NCI-60 one-dose screen, 48 h (100 = growth as untreated, 0 = no growth, -100 = all killed)
Conditions in all cases: 10 µM unless noted
DU-145 prostate = system: DU-145 prostate
K-562 leukemia = system: K-562 leukemia
MALME-3M melanoma = system: MALME-3M melanoma
MDA-MB-231 breast = system: MDA-MB-231 breast
RXF 393 renal = system: RXF 393 renal
SF-268 CNS = system: SF-268 CNS
SF-295 CNS = system: SF-295 CNS
SF-539 CNS = system: SF-539 CNS
UACC-257 melanoma = system: UACC-257 melanoma
M14 melanoma = system: M14 melanoma

Measured: growth

c1cc[c]([Bi]([c]2ccccc2)[c]2ccccc2)cc1
inactive: DU-145 prostate 107% | K-562 leukemia 105% | MALME-3M melanoma 94% | MDA-MB-231 breast 95.2% | RXF 393 renal 101% | SF-268 CNS 104% | SF-295 CNS 103% | SF-539 CNS 105% | UACC-257 melanoma 106% | M14 melanoma 94%

Cc1ccc(S(=O)(=O)NC(CCC(=O)Nc2ccccc2)C(=O)Nc2ccccc2)cc1 (stereo not given)
active: DU-145 prostate 5.02% | K-562 leukemia 3.93% | MALME-3M melanoma -36.5% | MDA-MB-231 breast -30.1% | RXF 393 renal -24.6% | SF-268 CNS 8.46% | SF-295 CNS -3.31% | SF-539 CNS -75.6% | UACC-257 melanoma -18.4% | M14 melanoma 3.93%

Cc1ncc(C(=O)Nc2ccc(CN3CCN(C)CC3)c(C(F)(F)F)c2)cc1C#Cc1c(N)ncc2ccc(F)cc12
inactive: SF-268 CNS 20% | SF-295 CNS 42%
active: DU-145 prostate -88.6% | K-562 leukemia -57.1% | MALME-3M melanoma -79.6% | MDA-MB-231 breast -88.9% | RXF 393 renal -88.1% | SF-539 CNS -93.6% | UACC-257 melanoma -18.6% | M14 melanoma -74.9%

COc1cc2oc(-c3ccc(NC(=O)c4ccccc4)cc3)cc(=O)c2c(OC)c1OC
inactive: DU-145 prostate 82.3% | K-562 leukemia 102% | MALME-3M melanoma 74.8% | MDA-MB-231 breast 74.9% | RXF 393 renal 90.2% | SF-268 CNS 77.5% | SF-295 CNS 77.4% | SF-539 CNS 81.6% | UACC-257 melanoma 97.3% | M14 melanoma 92.8%

Cc1cc2cn3c4ccc(O)cc4[nH]c(=O)c3c2cc1C
active: DU-145 prostate 3.48% | K-562 leukemia -36.8% | MDA-MB-231 breast -11.1% | SF-295 CNS 9.25% | M14 melanoma -19.4%
inactive: MALME-3M melanoma 16.4% | RXF 393 renal 38.1% | SF-268 CNS 15.4% | SF-539 CNS 12% | UACC-257 melanoma 46.6%

COc1ccccc1C(=O)Nc1cccc(-c2cc(=O)c3c(OC)c(OC)c(OC)cc3o2)c1
inactive: DU-145 prostate 44.9% | K-562 leukemia 36.4% | MALME-3M melanoma 65.5% | MDA-MB-231 breast 51.3% | RXF 393 renal 59% | SF-268 CNS 54.5% | SF-295 CNS 59.2% | SF-539 CNS 63.8% | UACC-257 melanoma 61.5% | M14 melanoma 41.5%

COC(=O)C(C)[C@H]1CC[C@@H]2[C@]1(C)CC=C1[C@]23C=C[C@]2(C[C@@H](OC(C)=O)CC[C@]12C)C(C(=O)OC)C3C(=O)OC (stereo not given in full)
inactive: DU-145 prostate 99.6% | K-562 leukemia 48.8% | MALME-3M melanoma 73.1% | MDA-MB-231 breast 89.5% | RXF 393 renal 102% | SF-268 CNS 90.5% | SF-295 CNS 88.4% | SF-539 CNS 99.3% | UACC-257 melanoma 97.5% | M14 melanoma 96.5%

CN1C(=O)C(=Cc2coc3ccc(Br)cc3c2=O)C(=O)N(C)C1=O
inactive: DU-145 prostate 103% | K-562 leukemia 127% | MALME-3M melanoma 139% | MDA-MB-231 breast 97.6% | RXF 393 renal 93.6% | SF-268 CNS 97.6% | SF-295 CNS 120% | SF-539 CNS 100% | UACC-257 melanoma 101% | M14 melanoma 99.8%

COc1cccc2c1n([O-])c1cccc(OC)c1[n+]2=O
active: RXF 393 renal -35.3%
inactive: DU-145 prostate 60.9% | K-562 leukemia 37.6% | MALME-3M melanoma 89.2% | MDA-MB-231 breast 95.7% | SF-268 CNS 62% | SF-295 CNS 120% | SF-539 CNS 68.4% | UACC-257 melanoma 71% | M14 melanoma 96%

Cc1ccc(C(=O)Nc2ccc(CN3CCN(C)CC3)c(C(F)(F)F)c2)cc1C#Cc1cncc2ncccc12
active: DU-145 prostate -88.1% | K-562 leukemia -67.4% | MALME-3M melanoma -88.9% | MDA-MB-231 breast -97% | RXF 393 renal -95.7% | SF-268 CNS -70.6% | SF-539 CNS -98.2% | UACC-257 melanoma -64% | M14 melanoma -89.5%
inactive: SF-295 CNS 27.3%

C=CN(C)S(C)(=O)=O
active: RXF 393 renal -9.3% | SF-295 CNS 8.18% | SF-539 CNS 4.91%
inactive: DU-145 prostate 18.5% | K-562 leukemia 21.9% | MALME-3M melanoma 28.3% | MDA-MB-231 breast 46.2% | SF-268 CNS 36.5% | UACC-257 melanoma 35.5% | M14 melanoma 28.8%

CCCCCCCCCCCCCCCCCC1=NCCN1CCNC(C)=O
inactive: DU-145 prostate 69.7% | K-562 leukemia 26.4% | MALME-3M melanoma 98.9% | MDA-MB-231 breast 66.3% | RXF 393 renal 99% | SF-268 CNS 88.7% | SF-295 CNS 108% | SF-539 CNS 86.8% | UACC-257 melanoma 108% | M14 melanoma 101%

COc1ccc(C(=O)NCCNc2nccc(-c3c(-c4ccc(F)cc4)nc4sccn34)n2)cc1
inactive: DU-145 prostate 59.1% | K-562 leukemia 59.5% | MALME-3M melanoma 76% | MDA-MB-231 breast 62.2% | RXF 393 renal 72% | SF-268 CNS 59.2% | SF-295 CNS 61.6% | SF-539 CNS 79.1% | UACC-257 melanoma 89% | M14 melanoma 55.6%

Ic1ccc(SSc2ccc(I)cc2)cc1
inactive: DU-145 prostate 103% | K-562 leukemia 95.5% | MALME-3M melanoma 114% | MDA-MB-231 breast 87.8% | RXF 393 renal 99.7% | SF-268 CNS 59.2% | SF-295 CNS 77.5% | SF-539 CNS 86.1% | UACC-257 melanoma 88.1% | M14 melanoma 104%

Cc1ccc([C@@H]2C[C@H](O)Cc3ccccc3N2)s1
inactive: DU-145 prostate 111% | K-562 leukemia 101% | MALME-3M melanoma 104% | MDA-MB-231 breast 102% | RXF 393 renal 126% | SF-268 CNS 106% | SF-295 CNS 107% | SF-539 CNS 97.4% | UACC-257 melanoma 100% | M14 melanoma 125%

C=CCNC(=S)NNc1ccc([N+](=O)[O-])cn1
inactive: DU-145 prostate 104% | K-562 leukemia 94.3% | MALME-3M melanoma 79.6% | MDA-MB-231 breast 89.7% | RXF 393 renal 104% | SF-268 CNS 97.7% | SF-295 CNS 96.9% | SF-539 CNS 104% | UACC-257 melanoma 97.9% | M14 melanoma 96%

Nc1nc2c(c3cnccc13)C(c1cccc(Br)c1)Cc1cnccc1-2 (stereo not given)
active: K-562 leukemia 9.88% | MDA-MB-231 breast 4.34% | RXF 393 renal 7.59% | SF-539 CNS -15.9% | M14 melanoma -12.7%
inactive: DU-145 prostate 11.4% | MALME-3M melanoma 36.1% | SF-268 CNS 20.3% | SF-295 CNS 13.6% | UACC-257 melanoma 55.5%

Cc1ccc(S(=O)(=O)N/N=C2\CC3CCC2C3)cc1 (stereo not given)
inactive: DU-145 prostate 114% | K-562 leukemia 103% | MALME-3M melanoma 102% | MDA-MB-231 breast 111% | RXF 393 renal 112% | SF-268 CNS 113% | SF-295 CNS 86.6% | SF-539 CNS 97.6% | UACC-257 melanoma 114% | M14 melanoma 104%

CCCCCCNC(=O)Oc1ccc(/C(=C(/C)Cc2ccc(OC)cc2)c2ccc(OCCN(C)C)cc2)cc1
active: K-562 leukemia -38.8% | MALME-3M melanoma -34.7% | UACC-257 melanoma 5.2% | M14 melanoma -53.9%
inactive: DU-145 prostate 78.7% | MDA-MB-231 breast 43% | RXF 393 renal 51.4% | SF-268 CNS 72.3% | SF-295 CNS 65.8% | SF-539 CNS 73.2%

O=C(/C=C/c1ccc(Br)cc1)c1ccccc1
inactive: DU-145 prostate 95.6% | K-562 leukemia 59.4% | MALME-3M melanoma 104% | MDA-MB-231 breast 101% | RXF 393 renal 98.7% | SF-268 CNS 90.9% | SF-295 CNS 96.7% | SF-539 CNS 100% | UACC-257 melanoma 84.3% | M14 melanoma 87.6%

COc1ccc(-c2nc(N)n(C(=S)Nc3ccccc3)n2)cc1
inactive: DU-145 prostate 108% | K-562 leukemia 95% | MALME-3M melanoma 89.5% | MDA-MB-231 breast 93.9% | RXF 393 renal 103% | SF-268 CNS 96.3% | SF-295 CNS 91.2% | SF-539 CNS 97.1% | UACC-257 melanoma 105% | M14 melanoma 98.8%

Cc1ccc2c(c1)C(=O)CCS2
inactive: DU-145 prostate 107% | K-562 leukemia 114% | MALME-3M melanoma 85% | MDA-MB-231 breast 94.2% | RXF 393 renal 115% | SF-268 CNS 112% | SF-295 CNS 108% | SF-539 CNS 87.3% | UACC-257 melanoma 102% | M14 melanoma 96.1%

O=C1CCNC1
inactive: DU-145 prostate 103% | K-562 leukemia 108% | MALME-3M melanoma 108% | MDA-MB-231 breast 101% | RXF 393 renal 105% | SF-268 CNS 111% | SF-295 CNS 108% | SF-539 CNS 102% | UACC-257 melanoma 95.8% | M14 melanoma 105%

c1ccc(C(=NNc2nc3ccccc3o2)c2ccccn2)nc1
inactive: DU-145 prostate 20.3% | K-562 leukemia 10.9% | MALME-3M melanoma 19.5% | MDA-MB-231 breast 29.7% | RXF 393 renal 16.4%
active: SF-268 CNS 7.72% | SF-295 CNS 0.423% | SF-539 CNS 2.62% | UACC-257 melanoma -1.59% | M14 melanoma -4.91%

O=C(Nc1cccc(Cn2c(=O)[nH]c3ccc(Oc4ncccn4)cc3c2=O)c1)c1cccc(F)c1
inactive: DU-145 prostate 80.1% | K-562 leukemia 45.1% | MALME-3M melanoma 97.2% | MDA-MB-231 breast 74.7% | RXF 393 renal 87.1% | SF-268 CNS 74.1% | SF-295 CNS 81.8% | SF-539 CNS 80.1% | UACC-257 melanoma 67.3% | M14 melanoma 78.6%

CCCCCCCCCCCCOC(=N)N(C)C
inactive: DU-145 prostate 112% | K-562 leukemia 96.3% | MALME-3M melanoma 88.9% | MDA-MB-231 breast 104% | RXF 393 renal 112% | SF-268 CNS 101% | SF-295 CNS 98.4% | SF-539 CNS 99.4% | UACC-257 melanoma 92.2% | M14 melanoma 106%
